# HCT116 bCat-KO: primary screen for growth suppressors in beta-catenin knockout HCT116 cells (colon tumor, human) | HCT116 beta-catenin knockout viability, CellTiter-Glo, 60 h; stronger effect = lower value | viability, % at 10 µM | hit rate 1.5% among 140,000;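 active means viability at or under a set limit, the compound median less 4 SD, cut at about 6% in these data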;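 further: 0% = Hyamine 1622 control at 20 µM and 100% = untreated cell control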
# Autophagy mod: autophagy modulators in MEF cells, primary screen, imaging, high-content, MEF GFP-LC3; MEF GFP-LC3 puncta imaging; test concentration mostly 10 µM; calls only at 10 µM (by protocol); hit rate 0.98% among 190,000; AID 463193, 2010;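 active means percentage of spot-positive cells more than 3 SD above its plate mean, without a fluorescence outlier flag or 80% toxicity; inconclusive means no clear call, values can overlap the other calls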;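 further: spot-positive cell cutoff set from DMSO-treated cells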
# HCT116 PTEN-null: growth suppression of PTEN-null HCT116, primary screen, cell-based, CellTiter-Glo. HCT116 PTEN-null viability, 60 h; stronger effect = lower value. viability, % at 10 µM. hit rate 1.2% among 140,000. AID 827, 2007;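 active means viability at or below a set limit, 4 SD under the median of all tested compounds, cut at about 3.7% in these data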;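 further: PTEN knockout HCT116 line with beta catenin targeted HCT116 as companion control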
# L major viab: Leishmania major promastigote growth inhibition, primary screen. Leishmania major promastigotes, resazurin fluorescence viability. inhibition, % at 10 µM. hit rate 9% among 200,000. AID 1063, 2008; in the data active means inhibition above about 50%;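 further: promastigotes grown with compound for 44 hours at 28 °C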
# INS promoter inh: inhibitors of insulin promoter-driven GFP, primary screen, imaging, TRM-6 cells (human fetal islet line), eGFP reporter, cell count; reporter expression induced with tamoxifen; inhibition, % at 2 µM; hit rate 0.9% among 130,000; AID 1273, 2008;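 active means inhibition above the mean plus 3 SD, with well images judged a real hit on visual review, cut at about 60% in these data, passing the limit was not always enough; inconclusive means inhibition over the cutoff but images rejected on review; inactive means inhibition not above the cutoff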
# Insulin prom up: insulin promoter activators in MIN6 cells, imaging, high-content screening, mouse beta cells; z-score at 5 µM; MIN6 insulin promoter-GFP reporter; stronger effect = higher value; hit rate 0.3% among 190,000;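 active means z-score above 3 at 5 µM with at least 500 cells counted in the well; inconclusive means wells under 500 cells, flagged as cytotoxic or low count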
# The depositor's hits bear a star; i = inactive; u = inconclusive; x = no result shown; + = active, no number. A selection: hits, their analogues and other compounds. The true share with any hit is near 9.6%.
SMILES,HCT116 bCat-KO,Autophagy mod,HCT116 PTEN-null,L major viab,INS promoter inh,Insulin prom up
Cc1cc(OCC(O)CN2CCN(CCO)CC2)ccc1C(C)C (stereo unspecified),81,i,84,89*,32,0.46
CN(C)CC1CCCCC1OC(=O)c1ccc(Cl)cc1Cl (stereo unspecified),91,i,90,2,40,0.33
O=C(c1cc(S(=O)(=O)N2CCOCC2)ccc1F)N1CCCc2ccccc21,81,i,82,4,23,0.02
Cc1ccc(NC2=C(NC(=O)c3ccccc3)C(=O)c3ccccc3C2=O)cc1Cl,5.7*,i,5,98*,x,-0.31
CCCn1nc(C(=O)Nc2nc3ccccc3[nH]2)c2ccccc2c1=O,81,i,74,93*,68,-0.36
COc1cc(C(=O)Nc2nnc(C(C)(C)C)s2)c([N+](=O)[O-])cc1OC,80,i,90,-4,-7,0.05
CC1Cc2cc(-c3csc(NC(=O)Cc4ccccc4)n3)ccc2N1S(C)(=O)=O (stereo unspecified),12,i,13,36,-50,x
Cc1cccc(NC(=O)C2CCCN2C(=O)OCC(C)C)c1C (stereo unspecified),89,i,87,-6,-6,0.7
O=C(CC1CCCCC1)NCCCN1CCOCC1,105,i,103,37,-23,1.9
CCOc1ccc(C(C)(C)C)cc1S(=O)(=O)n1nc(C)cc1C,84,i,68,18,-21,x
COc1ccc(OC)c(C(=O)CSc2nnc(-c3cccs3)n2C)c1,102,i,101,-1,24,0.13
Cn1c(=O)n(C)c2cc(S(=O)(=O)NCc3ccccc3)ccc21,85,i,83,99*,x,-1.4
CCOc1cc(CNCCO)cc(Br)c1OCc1ccc(Cl)cc1,1.7*,i,1.2*,101*,2,x
Cc1ccsc1C(=O)C1CCCN(Cc2cn(C)nc2-c2ccccc2)C1 (stereo unspecified),x,i,x,6,-52,x
Cc1cccc(C)c1OCCCCCNCCO,88,i,101,89*,52,x
COc1ccc([N+](=O)[O-])cc1NC(=S)NC(NC(=O)Cc1ccc(OC)c(OC)c1)C(Cl)(Cl)Cl (stereo unspecified),4.9*,i,4,-11,x,-0.36
Cc1cc(C)cc(NCc2cc(=O)oc3cc(-c4ccccc4)c(O)cc23)c1,51,i,28,40,x,-0.57
O=[N+]([O-])c1cc2c(cc1/C=N/n1c(-c3ccccc3)n[nH]c1=S)OCO2,101,i,92,53*,46,0.07
Cc1[nH]n(-c2ccccc2)c(=O)c1C=Nc1cccc2cccnc12,3.0*,+,5,64*,-74,-0.82
O=C(NC1CCCCC1)C1CCN(S(=O)(=O)c2cccc3cccnc23)CC1,97,x,97,-7,x,0.41
Clc1ccccc1OCCN1CCCCC1,110,i,91,88*,9,0.47
COc1ccc(C(=O)CCC(=O)Nc2cccnc2)cc1,x,i,x,-5,-58,0.81
COC(=O)c1sccc1NC(=O)/C=C\c1ccc(Cl)cc1Cl,60,+,77,-5,28,2.2
Fc1ccc(OCCOCCOc2cccc3[nH]ccc23)cc1,x,i,x,11,x,0.1
C=CCn1cc(/C=N\NC(=O)c2cc3c(ccc4ccccc43)o2)c2ccccc21,66,i,64,100*,-36,x
SMILES,HCT116 bCat-KO,Autophagy mod,HCT116 PTEN-null,L major viab,INS promoter inh,Insulin prom up
Cc1cccc(C)c1NC(=S)N1CCCN(Cc2ccc(F)cc2)C1,x,i,x,73*,-40,-1.2
CNC(=O)C1CC(=O)N/C(=N/N=C(\C)c2cccs2)S1 (stereo unspecified),95,i,94,-1,26,3.7*
COc1ccc(N2C(=O)CC(N(CCc3ccccc3)C(=O)/C=C/C(=O)O)C2=O)cc1 (stereo unspecified),x,i,x,-6,-17,-0.48
COc1cc(S(=O)(=O)Nc2ccc(C)cc2)ccc1N=Cc1c(C)[nH]n(-c2ccccc2)c1=O,86,i,91,1,72*,0.44
CC1CN(C(=O)COC(=O)c2cc(Cl)ccc2Cl)CC(C)O1 (stereo unspecified),x,i,x,-8,x,-0.39
Cc1cc(N2CCCC2)ccc1/C=N/n1cnnc1,82,i,82,67*,0,-1.3
Cc1cccc(C(=O)CC(=O)c2cc(Cl)ccc2O)c1,10,i,10,99*,-17,x
CNC(=O)C1Cc2ccccc2CN1S(=O)(=O)c1cccs1 (stereo unspecified),92,i,95,68*,17,-0.25
CCOC(=O)c1c(-c2ccc(OC)c(OC)c2)csc1NC(=O)C1CCCO1 (stereo unspecified),x,i,x,100*,x,-0.06
COc1ccc(OC)c(S(=O)(=O)Nc2ccc3oc4c(c3c2)C(=O)CCC4)c1,94,i,94,0,15,0.62
Cc1ccc(C2C3=C(CC(C)(C)CC3=O)NC3=C2C(=O)c2ccccc23)cc1 (stereo unspecified),81,i,73,36,-317,-0.3
CC(=O)c1c(NCCc2ccccc2)cc(C)oc1=O,97,i,100,-1,-85,x
O=C(CCc1nc2ccccc2[nH]1)NCc1ccc2c(c1)OCO2,90,i,89,7,-40,0.58
CNC(=S)N1N=C(c2ccc(C)cc2)CC1c1ccc(Br)cc1 (stereo unspecified),41,i,54,100*,27,0.34
O=c1c2ccccc2nc(/C=C/c2ccc3c(c2)OCO3)n1CCCO,x,i,x,13,-4,x
CCCCCC(=O)NC(Cc1ccc(OC)c([N+](=O)[O-])c1)C(=O)O (stereo unspecified),x,i,x,5,-12,1.7
CCCCOC(=O)C(C#N)c1nc2ccccc2nc1N1CCN(Cc2ccc3c(c2)OCO3)CC1 (stereo unspecified),74,i,72,69*,9,x
Cc1c(C(=O)N2CCOCC2)sc2ncn(CC(=O)N3CCC(C)CC3)c(=O)c12,86,i,99,-7,-9,-0.86
CCC(=O)N1CCc2cc(S(=O)(=O)NCCCN(CC)Cc3ccccc3)ccc21,83,i,84,55*,0,-0.62
COc1ccc2cc3cc(C(=O)NCCN4CCN(Cc5ccccc5)CC4)oc3nc2c1,41,+,47,95*,34,-0.49
O=C(CNc1cccc([N+](=O)[O-])c1)N/N=C/c1ccc([N+](=O)[O-])o1,x,i,x,100*,0,-1.8
O=C(COc1ccc(Br)cc1CNCCc1ccccc1)NCc1ccccc1,x,i,x,88*,-36,-2
COc1ccc(N(CC(=O)NCC2CCCO2)S(=O)(=O)c2ccc(C)cc2)cc1OC (stereo unspecified),107,i,92,3,64,0.87
Cc1ccc2cc(CN(CC3CCCO3)S(=O)(=O)c3ccccc3)c3nnnn3c2c1 (stereo unspecified),71,i,77,10,19,-1.8
O=c1ccc2ccc(Oc3ccc([N+](=O)[O-])cc3Cl)cc2o1,x,i,x,-2,x,-0.36
COc1ccccc1-c1cc(C(F)(F)F)nc(S(=O)(=O)CCCC(=O)Nc2cc(C)on2)n1,4.0*,i,2.0*,2,-29,0.77

# High-throughput results from PubChem BioAssay.
